High-throughput results from PubChem BioAssay.
Measles CPE: compounds protecting cells from measles virus cytopathic effect, primary screen, measles RdRp inhibitor project, single point, MLSMR library, absorbance | Measles virus-infected cells, CPE protection | protection (pct of control), % at 4 µM | 1.5% of 140,000 active; in the data active = protection mostly above about 24%, no sharp cut-off; inactive = mostly below about 26%
Arbovirus anti: antivirals against arbovirus infection, primary screen, cell-based, full library, 10K replicate subset; arbovirus infection cell-based antiviral screen; inhibition, % at 10 µM; 0.37% of 200,000 active; in the data active = inhibition above about 30%
HSV replic up: enhancers of HSV replication in host cells, fold increase, host cell viability; 0.005% of 220,000 active; maximum fold increase; HSV replication augmentation in cells; in the data active = maximum fold increase above about 1.5; inconclusive = no clear call, values can overlap the other calls; tested in PC3 cells
ROMK primary: ROMK potassium channel modulators, primary screen, cell-based, thallium flux, MLSMR library. ATP-sensitive inward rectifier potassium channel 1 (Homo sapiens), P48048. Tet-inducible ROMK, thallium flux fluorescence; actives lie on both sides. B-score at 10 µM. 2% of 130,000 active. AID 1918, 2009;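 active = signal ratio slope over the read window, or its plate-corrected B-score, at least 3 SD from the plate mean, either direction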;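 also: B-score of the F/F0 ratio slope over 7 to 12 s after thallium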
Target sequence (P48048 whole entry, looked up): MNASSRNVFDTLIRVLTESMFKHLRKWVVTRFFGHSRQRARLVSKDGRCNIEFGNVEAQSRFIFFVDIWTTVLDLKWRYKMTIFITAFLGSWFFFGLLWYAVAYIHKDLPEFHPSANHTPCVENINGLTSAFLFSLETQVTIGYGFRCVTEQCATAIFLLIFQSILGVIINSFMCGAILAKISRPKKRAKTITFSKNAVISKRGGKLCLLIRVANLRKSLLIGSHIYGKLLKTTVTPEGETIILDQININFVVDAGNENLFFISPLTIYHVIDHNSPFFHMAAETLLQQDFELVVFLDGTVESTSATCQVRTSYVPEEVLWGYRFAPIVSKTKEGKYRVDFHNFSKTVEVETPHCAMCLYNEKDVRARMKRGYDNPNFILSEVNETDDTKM
Cl transport mod: KCC2 cotransporter modulators, thallium flux, primary screen, cell-based, HEK293 KCC2, FluoZin-2 fluorescence, MLSMR; Solute carrier family 12 member 5 (Homo sapiens), Q9H2X9; KCC2 cells, thallium flux FluoZin-2 fluorescence; B-score of Tl+ flux slope (higher = more flux/activation; lower = inhibition) at 10 µM; 2.2% of 190,000 active; AID 1456, 2008;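 active = thallium flux slope and its plate-corrected score both differing from the plate sample mean at a set confidence after two filtering rounds, in either direction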;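 also: slope of fluorescence scaled to starting intensity during 10 to 20 s after thallium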
ROMK retest: ROMK channel modulator hit retest, confirmation, cell-based, thallium flux, duplicate, resupplied hits; AID 1917, 2009; 54% of 3,000 active; shares compounds with ROMK primary; fluorescence ratio; stronger effect = lower value; normalized thallium flux (F/F0 slope) at 10 µM;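 active = Flux at 10 µM at least 3 SD below or above vehicle control mean in one or both replicates; inconclusive = no clear call, values can overlap the other calls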
Large screens that a line does not name were inactive (follow-up assays come after a bar, where shown). A selection: hits, their analogues and other compounds. The true share with any hit is near 4%.

CC1CCC(C(C)C)C(OC(=O)C[n+]2cc(-c3ccc(Cl)cc3)n3c2CCCCC3)C1 (stereo unspecified)	ROMK primary -9.81 (no result: Measles CPE) | ROMK retest 0.0495
CCOC(=O)C1CCN(C(=O)c2cc3ccccc3oc2=O)CC1	none (no result: Measles CPE)
Nc1c(-c2ccccc2)n[nH]c1-c1ccccc1	none (no result: ROMK primary)
Cc1ccc(S(=O)(=O)C(C#N)c2nc3ccccc3nc2N2CCC(C)CC2)cc1 (stereo unspecified)	none (no result: ROMK primary) | ROMK retest 0.068
COc1ccc(C2NN=C(c3ccc(C)cc3)S2)cc1OC (stereo unspecified)	none (no result: Measles CPE, Cl transport mod)
CN(C)c1ccc(/C=N/NC(=O)c2ccc3nc[nH]c3c2)cc1	none (no result: Measles CPE, Arbovirus anti)
COc1cc(F)ccc1S(=O)(=O)N1CCN(C23CC4CC(CC(C4)C2)C3)CC1	ROMK primary -2.8 | ROMK retest 0.064
CCOc1ccc(Br)cc1S(=O)(=O)Nc1ccccc1N1CCOCC1	none (no result: Cl transport mod)
COc1ccc(C2=CC(c3ccc(C)cc3)n3nnnc3N2)cc1 (stereo unspecified)	Arbovirus anti 38, ROMK primary -4.4 (no result: Cl transport mod) | ROMK retest inconclusive
N=c1n(CCN2CCCCC2)c2ccccc2n1CC(O)c1ccc(Cl)c(Cl)c1 (stereo unspecified)	ROMK primary -4.5 | ROMK retest 0.046
Cc1ccc(C(C(=O)NC2CCCCC2)N(Cc2ccco2)C(=O)Cc2c[nH]c3ccccc23)o1 (stereo unspecified)	none (no result: ROMK primary, Cl transport mod) | ROMK retest inconclusive
Cc1ccc(NC(=O)c2ccc(=O)[nH]c2)cc1S(=O)(=O)N1CCCCC1	none (no result: Measles CPE, Arbovirus anti, ROMK primary)
CCCCCc1ccc(OCCC[n+]2ccccc2)c(CCCCC)c1	none (no result: Measles CPE, Arbovirus anti, ROMK primary) | ROMK retest 0.0602
Cc1cnc(NC(=O)c2c(-c3ccccc3)noc2C)s1	none (no result: Measles CPE, Arbovirus anti, ROMK primary)
Cc1cccc(-n2c(C)cc(C=C3C(=O)c4ccccc4C3=O)c2C)c1	none (no result: HSV replic up, ROMK primary) | ROMK retest 0.036
COc1ccc(N2CCN(C(=O)c3ccc(N(C)S(=O)(=O)c4ccc(OC)cc4)cc3)CC2)cc1	ROMK primary -14 (no result: Measles CPE) | ROMK retest inconclusive
Cc1[nH][nH]c(=O)c1/C=N/N1CCOCC1	none (no result: Measles CPE)
O=C(NC1=NCCS1)NC12CC3CC(CC(C3)C1)C2	none (no result: ROMK primary) | ROMK retest 0.066
CC(c1ccco1)N(C(=O)c1ccccc1NS(=O)(=O)c1ccc(Cl)c([N+](=O)[O-])c1)c1ccccn1 (stereo unspecified)	none (no result: ROMK primary) | ROMK retest 0.062
CCn1c(C)nc2cc(C(=O)N/N=C/c3cccc(O)c3O)ccc21	none (no result: Measles CPE)
COc1cc(OC)c(NC(=O)Cn2cccc2)cc1Cl	none (no result: Cl transport mod)
Cc1nc2c(C(=O)NCc3ccco3)cnn2c(C)c1Cc1ccc(F)cc1Cl	none (no result: ROMK primary) | ROMK retest inactive
COc1ccc(C(OC(=O)c2ccco2)C(=O)NC(C)(C)C)cc1 (stereo unspecified)	none (no result: Measles CPE)
CCOC(=O)c1c(C)n(C)c2ccc(O)c(CN3CCCCC3)c12	none
NC(=O)C1CCN(C(=O)c2ccc3c(=O)n(Cc4ccco4)c(SCC(=O)c4ccc(F)cc4)nc3c2)CC1	ROMK primary 2.8 (no result: Measles CPE) | ROMK retest inactive
CCOC(=O)N1CCN(C(=O)c2ccc3c(=O)n(-c4ccc(OC)cc4OC)c(=S)[nH]c3c2)CC1	none (no result: HSV replic up)
S=c1[nH]nc(-c2ccc(Cl)cc2Cl)n1-c1ccc2c(c1)OCCO2	none (no result: Measles CPE, Arbovirus anti, ROMK primary)
CCN(CC)c1ccc(/C=N/NC(=O)c2ccccn2)cc1	none (no result: Measles CPE, Arbovirus anti, ROMK primary)
CCCCCNC(=O)C1CC(=O)OC12CCCCC2 (stereo unspecified)	none (no result: Measles CPE)
Cc1ccc(OCc2csc(N)n2)cc1	none (no result: Measles CPE)
COc1ccc(C(=O)CCC(=O)O)c(C)c1	ROMK primary 4.3 (no result: Cl transport mod) | ROMK retest inactive
CC(C)(C)c1cc(C(=O)NCc2cc(F)cc3c2OCOC3)n(Cc2ccccc2)n1	none (no result: Measles CPE, Arbovirus anti, ROMK primary) | ROMK retest inactive
O=C(Nc1nc(-c2ccccc2)c(-c2ccccc2)o1)c1ccc(F)cc1	none (no result: ROMK primary, Cl transport mod)
FC(F)(F)c1cnc(COc2cc(Cl)cc(Cl)c2)c(Cl)c1	none (no result: Measles CPE, Arbovirus anti, ROMK primary) | ROMK retest inactive
CCOC(=O)N/N=C/c1cc(C)n(-c2ccccc2)c1C	ROMK primary 2.4 | ROMK retest inactive
COCCNC(=O)/C(C#N)=C/c1cccc(NC(=O)c2ccccc2Cl)c1	none (no result: ROMK primary) | ROMK retest 0.047
